From PubChem BioAssay (EPA / NIEHS) come the findings set out here.

Each structure is given as a SMILES string. The source made the active and inactive calls. How the source made its calls: active means hit-call score of the fitted dose curve at least 0.9, where 1 is the maximum; inactive means score below 0.9.

Test [1] can be described thus: APR_HepG2_CellLoss_72hr: Apredica 72-hour HepG2 Assay for Cell Loss (AID 2282915). Particulars: high-content imaging. In outline: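 HepG2 cells exposed 72 h to compound at 0.39–200 uM (10 concentrations, duplicate) in 0.5% DMSO. Fixed with 3.7% formaldehyde and Hoechst 33342-stained. Imaged at 20x; nuclear count gives cell number, fitted bidirectionally versus DMSO.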

Test [2] in a line: APR_HepG2_P-H2AX_72hr: Apredica 72-hour HepG2 Assay for H2AX Phosphorylation (AID 2282916).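 Further: phospho-histone H2A.x immunostain intensity per cell marking DNA damage.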 Particulars: imaging, actives raise or lower the signal. The procedure, abridged: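 Following 72 hr treatment with 0.39–200 uM compound, HepG2 cells were formaldehyde-fixed, permeabilized and stained for phospho-H2A.x; signal was measured by high-content imaging and fitted bidirectionally against DMSO controls.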

Test [3] in a line: APR_HepG2_MitoMembPot_72hr: Apredica 72-hour HepG2 Assay for Mitochondrial Membrane Potential (AID 2282917). The note with it: imaging, actives raise or lower the signal. The procedure, abridged:
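HepG2 cells dosed 72 hr with compound at 0.39–200 uM in duplicate, 0.5% v/v DMSO final. Mitochondria stained with 250 nM MitoTracker Red CMXRos for 30 min before formaldehyde fixation, imaged by high-content fluorescence; bidirectional fit versus DMSO.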

The nature of test [4]: APR_HepG2_MitoticArrest_72hr: Apredica 72-hour HepG2 Assay for Mitotic Arrest (AID 2282918). Particulars: high-content imaging, actives raise or lower the signal. The procedure, abridged:
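High-content imaging of fixed human HepG2 cells after 72 h compound exposure (0.39–200 uM, duplicates, 0.5% DMSO); mitotic arrest scored from phospho-histone H3 and nuclear Hoechst staining relative to DMSO.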

Test [5] can be described thus: APR_HepG2_MicrotubuleCSK_72hr: Apredica 72-hour HepG2 Assay for Microtubule CSK Stabilty (AID 2282919). Particulars: HepG2 microtubule cytoskeleton, high-content imaging, actives raise or lower the signal. The procedure, abridged:
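HepG2 cells were exposed 72 hr to compound at 0.39–200 uM in duplicate (0.5% DMSO final), then fixed and permeabilized. Alpha-tubulin immunofluorescence was imaged by high-content microscopy, with bidirectional fitting against DMSO and taxol as positive control.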

The nature of test [6]: APR_HepG2_P-H2AX_24hr: Apredica 24-hour HepG2 Assay for H2AX Phosphorylation (AID 2282920). The note with it: high-content imaging, actives raise or lower the signal. In outline:
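High-content imaging of phospho-histone H2A.x immunofluorescence, nuclei counterstained with Hoechst 33342, in fixed HepG2 cells. Compounds ran 0.39–200 uM in duplicate for 24 h, final DMSO 0.5%. Signal change fitted both directions against DMSO.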

A short description of test [7]: APR_HepG2_StressKinase_72hr: Apredica 72-hour HepG2 Assay for Stress Kinase (AID 2282921). Particulars: HepG2 stress kinase (phospho-c-Jun) imaging, actives raise or lower the signal. In outline: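 Fluorescence intensity of Cy3-tagged anti-phospho-c-Jun antibody, quantified per cell from Hoechst-defined nuclei across six images per well, served as the read-out following 72 h exposure (0.39–200 uM, 0.5% v/v DMSO).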

Test [8] is described as follows: APR_HepG2_StressKinase_24hr: Apredica 24-hour HepG2 Assay for Stress Kinase (AID 2282922). Particulars: HepG2 stress kinase (phospho-c-Jun) imaging, actives raise or lower the signal. In outline: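 HepG2 cells exposed 24 h to 0.39–200 uM compound in duplicate (0.5% v/v DMSO final). Cells fixed in 3.7% formaldehyde, permeabilized and immunostained for phospho-c-Jun; read by high-content fluorescence imaging, fitted bidirectionally against DMSO.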

Test [9] is described as follows: APR_HepG2_p53Act_72hr: Apredica 72-hour HepG2 Assay for p53 Activation (AID 2282923).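 Further: average cellular p53 protein immunofluorescence intensity in HepG2 cells.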 Particulars: high-content imaging, actives raise or lower the signal. In outline: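 HepG2 monolayers receive test compounds in duplicate at ten concentrations (0.39 through 200 uM) for 72 hr. They are then formaldehyde-fixed, antibody-labelled for p53, Hoechst-stained and imaged, with activity fitted bidirectionally versus DMSO.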

The nature of test [10]: APR_HepG2_MitoMass_72hr: Apredica 72-hour HepG2 Assay for Mitochondrial Mass (AID 2282924).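 Further: MitoTracker Red CMXRos stain intensity per cell imaged as mitochondrial mass.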 The note with it: high-content imaging, actives raise or lower the signal. In outline:
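HepG2 cells dosed 72 hr at 0.39–200 uM (0.5% DMSO), in duplicate. MitoTracker Red CMXRos 250 nM loaded 30 min before formaldehyde fixation; high-content fluorescence imaging, bidirectional fit versus DMSO.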

Test [11] is described as follows: APR_HepG2_NuclearSize_72hr: Apredica 72-hour HepG2 Assay for Nuclear Size (AID 2282925). The note with it: high-content imaging, actives raise or lower the signal. The procedure, abridged:
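HepG2 cells dosed 72 h at 0.39–200 uM (10 concentrations, duplicate) in 0.5% v/v DMSO final. Fixed, Hoechst 33342-stained nuclei imaged; nuclear diameter measured by automated image analysis. Bidirectional fit versus DMSO.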

The nature of test [12]: ATG_CRE_CIS: Attagene CIS-FACTORIAL HepG2 Assay for human cAMP Responsive Element (CRE) binding protein 3 (AID 2282926). The note with it: HepG2 CRE cis-reporter, Attagene multiplexed mRNA; actives raise or lower the signal. The procedure, abridged: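 Multiplexed transcription-unit reporters transfected into HepG2; 24 h dosing; RT-PCR/capillary electrophoresis fluorescence read-out; bidirectional fit vs DMSO.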

Test [13] deals with CCAAT/enhancer-binding protein beta (Homo sapiens) (UniProt P17676). The test can be described thus: ATG_C_EBP_CIS: Attagene CIS-FACTORIAL HepG2 Assay for human CCAAT/Enhancer Binding Protein (C/EBP) beta (AID 2282927). Particulars: HepG2 Attagene cis-factorial transcription factor reporter; actives raise or lower the signal. In outline:
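HepG2 transiently transfected with multiplexed reporter units under cis-regulatory promoters reporting endogenous C/EBPb activity. After 24 h exposure, reporter mRNA assayed by RT-PCR, fluorescent labelling, HpaI digestion and capillary electrophoresis; bidirectional fitting versus DMSO.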

Test [14] can be described thus: ATG_CMV_CIS: Attagene CIS-FACTORIAL HepG2 Assay for human CMV (Internal Marker) (AID 2282928).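 Further: endpoint acts as a background internal control marker rather than a target.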 Particulars: HepG2 CMV promoter reporter, transcription factor profiling; actives raise or lower the signal. In outline: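 CMV internal-marker background readout in transiently transfected HepG2 cells bearing cis-regulated reporter units. Reporter mRNA is measured 24 h after dosing by RT-PCR and capillary electrophoresis, with bidirectional fitting against DMSO.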

The nature of test [15]: ATG_DR4_LXR_CIS: Attagene CIS-FACTORIAL HepG2 Assay for human Liver X Receptor (LXR), DR4 submotif (AID 2282929). The note with it: HepG2 Attagene DR4 cis-reporter, mRNA transcription; actives raise or lower the signal. In outline:
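The endpoint is DR4-element-driven reporter transcripts after 24 h chemical exposure of transfected HepG2 cells. These were measured via RT-PCR and capillary electrophoresis, and gain or loss of signal was fitted relative to DMSO controls.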

The target of test [16] is Aryl hydrocarbon receptor (Homo sapiens) (UniProt P35869). The test can be described thus: ATG_Ahr_CIS: Attagene CIS-FACTORIAL HepG2 Assay for human Aryl Hydrocarbon Receptor (Ahr) (AID 2282930). The note with it: HepG2 AhR cis-factorial reporter transcription; actives raise or lower the signal. The procedure, abridged: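 HepG2 cells transiently transfected with cis-element-driven multiplexed reporter units; endogenous AhR activity read as reporter mRNA 24 h after dosing, via RT-PCR, 6-FAM labelling, HpaI digestion and capillary electrophoresis. Bidirectional fit relative to DMSO.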
Chain of Aryl hydrocarbon receptor (Homo sapiens) (P35869 whole entry, looked up): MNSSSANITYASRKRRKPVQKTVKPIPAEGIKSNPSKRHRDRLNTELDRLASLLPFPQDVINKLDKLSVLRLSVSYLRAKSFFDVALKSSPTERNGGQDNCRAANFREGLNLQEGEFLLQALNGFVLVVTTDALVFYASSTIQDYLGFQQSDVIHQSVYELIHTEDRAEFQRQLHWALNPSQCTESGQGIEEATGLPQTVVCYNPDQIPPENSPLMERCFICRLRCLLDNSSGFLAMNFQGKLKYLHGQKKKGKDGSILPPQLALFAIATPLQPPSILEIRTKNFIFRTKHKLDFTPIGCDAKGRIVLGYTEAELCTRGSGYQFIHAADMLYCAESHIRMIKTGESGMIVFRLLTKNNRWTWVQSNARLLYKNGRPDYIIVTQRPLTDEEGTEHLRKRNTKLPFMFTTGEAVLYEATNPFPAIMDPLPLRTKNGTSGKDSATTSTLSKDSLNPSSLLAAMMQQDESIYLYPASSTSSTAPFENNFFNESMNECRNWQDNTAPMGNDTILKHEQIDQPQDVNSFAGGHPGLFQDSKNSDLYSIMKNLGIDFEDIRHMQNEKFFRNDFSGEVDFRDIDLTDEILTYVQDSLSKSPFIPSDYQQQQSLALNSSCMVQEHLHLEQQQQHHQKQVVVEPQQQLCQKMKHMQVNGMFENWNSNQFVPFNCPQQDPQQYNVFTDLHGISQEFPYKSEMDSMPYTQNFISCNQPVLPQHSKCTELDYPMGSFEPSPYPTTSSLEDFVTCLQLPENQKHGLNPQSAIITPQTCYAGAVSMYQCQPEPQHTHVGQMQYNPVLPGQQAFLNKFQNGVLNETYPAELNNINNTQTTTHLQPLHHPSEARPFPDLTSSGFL

Test [17] can be described thus: ATG_AP_1_CIS: Attagene CIS-FACTORIAL HepG2 Assay for human Activator Protein 1 (AP-1) (AID 2282931). The note with it: HepG2 Attagene cis-factorial AP-1 reporter mRNA; actives raise or lower the signal. The procedure, abridged: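 Readout is reporter transcript level from endogenous transcription factor activity, quantified by RT-PCR with fluorescent primer extension and capillary electrophoresis. Transiently transfected HepG2 cells, 24 h exposure. Curves fitted both directions versus DMSO.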

Test [18] is described as follows: ATG_AP_2_CIS: Attagene CIS-FACTORIAL HepG2 Assay for human Activator Protein 2 (AP-2) (AID 2282932). Particulars: HepG2 AP-2 cis-reporter, Attagene transcription factor profiling; actives raise or lower the signal. In outline: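 Multiplexed mRNA reporter assay in HepG2: cis-regulated units report endogenous factor activity after 24 h treatment. Fluorescence from capillary electrophoresis of RT-PCR products gives the signal, with DMSO as baseline.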

The target in test [19] is Retinoic acid receptor alpha (Homo sapiens) (UniProt P10276). As to the kind of experiment: ATG_DR5_RAR_CIS: Attagene CIS-FACTORIAL HepG2 Assay for human Retinoic Acid Receptor Alpha (RARE), DR5 submotif (AID 2282934).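 On AC50: reporter responds to endogenous RAR alpha beta and gamma in HepG2 not RARA alone.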 The note with it: HepG2 Attagene cis-factorial RARE DR5 reporter, mRNA; actives raise or lower the signal. The procedure, abridged:
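HepG2 cells transiently transfected with multiplexed reporter units; DR5 cis-element drives reporter through endogenous transcription factors. After 24 h dosing, reporter mRNA quantified by RT-PCR, fluorescent labeling, HpaI digestion and capillary electrophoresis; bidirectional fitting versus DMSO.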

The nature of test [20]: ATG_BRE_CIS: Attagene CIS-FACTORIAL HepG2 Assay for human Bone Morphogenetic Protein (BMP) Response Element (BRE) (AID 2282933). Particulars: HepG2 BMP response element reporter, Attagene transcription factor profiling; actives raise or lower the signal. The procedure, abridged: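 After a 24 h chemical treatment, transiently transfected HepG2 cells were lysed for RNA; reporter transcripts were quantified by fluorescent RT-PCR and capillary electrophoresis, normalised to DMSO.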

Chain of CCAAT/enhancer-binding protein beta (Homo sapiens) (P17676 whole entry, looked up): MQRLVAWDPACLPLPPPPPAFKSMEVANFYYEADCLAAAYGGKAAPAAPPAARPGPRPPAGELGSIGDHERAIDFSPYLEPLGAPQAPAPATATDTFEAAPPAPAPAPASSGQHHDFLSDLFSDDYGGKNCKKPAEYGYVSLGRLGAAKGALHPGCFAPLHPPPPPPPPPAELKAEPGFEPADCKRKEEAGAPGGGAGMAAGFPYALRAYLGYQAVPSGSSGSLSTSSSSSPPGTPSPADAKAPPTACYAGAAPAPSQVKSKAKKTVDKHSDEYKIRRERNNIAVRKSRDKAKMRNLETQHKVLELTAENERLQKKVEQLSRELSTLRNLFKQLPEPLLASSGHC
Chain of Retinoic acid receptor alpha (Homo sapiens) (P10276 whole entry, looked up): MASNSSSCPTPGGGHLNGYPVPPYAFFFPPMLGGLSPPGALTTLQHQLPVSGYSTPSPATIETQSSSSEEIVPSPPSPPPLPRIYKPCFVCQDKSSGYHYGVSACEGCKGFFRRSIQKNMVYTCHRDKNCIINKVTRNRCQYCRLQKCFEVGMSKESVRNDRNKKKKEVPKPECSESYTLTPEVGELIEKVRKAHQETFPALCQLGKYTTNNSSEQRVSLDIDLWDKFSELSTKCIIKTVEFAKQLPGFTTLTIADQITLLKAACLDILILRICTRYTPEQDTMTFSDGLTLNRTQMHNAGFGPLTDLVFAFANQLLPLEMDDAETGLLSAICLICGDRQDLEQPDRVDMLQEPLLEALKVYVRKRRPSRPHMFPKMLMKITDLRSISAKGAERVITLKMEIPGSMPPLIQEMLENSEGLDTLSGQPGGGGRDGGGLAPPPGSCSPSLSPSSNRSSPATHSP

Consider `Cc1ccc(C)c(C)c1`, for which the compound was called inactive in test [1], in test [2], in test [3], in test [4], in test [5] and in test [6]. For the same compound, the compound was called inactive in [7], in [8], in test [9], in [10], in test [11] and in test [12]. Besides, the result in [13], in [14], in [15], in [16], in test [17] and in test [18] was inactive. Also, in [19], the result was inactive.

Take `CCCCCCCCCCCC(=O)OC`: the compound was called inactive in [1], in test [2], in test [3], in test [4], in test [5] and in [6]. Besides, the compound was classed as inactive in test [7], in test [8], in [9], in test [10], in [11] and in [12]. Also, the outcome in test [13], in test [14], in test [15], in [16] and in test [17] was inactive.

On to `CC1(C)NC(=O)NC1=O`, for which the compound was classed as inactive in [1], in test [2], in [3], in test [4], in test [5] and in test [6]. Further, the outcome in test [7], in [8], in [9], in test [10], in test [11] and in test [12] was inactive. The result in test [13], in [14], in test [15], in test [16], in test [17] and in test [18] was inactive. The compound was called inactive in test [20].

A word on the AC50: it is the concentration giving half of the maximal activity seen. In the case of `CCCCOC(=O)CCCCCCCCC(=O)OCCCC`, the compound was called inactive in [1], in test [2], in test [3], in [4], in test [5] and in [6]. Moreover, the result in test [7], in [8], in [9], in test [10], in [11] and in test [12] was inactive. Besides, the result in test [13], in test [14], in [16], in [17], in [20] and in test [19] was inactive. Further, the AC50 in [15] is 144 µM (active).

Take `Nc1nc(N)c2nc(CNc3ccc(C(=O)N[C@@H](CCC(=O)O)C(=O)O)cc3)cnc2n1`: the result in [1], in [2], in [3], in [4], in test [5] and in test [6] was inactive. Moreover, the outcome in test [7], in test [8], in test [9], in test [10], in test [11] and in [12] was inactive. Further, the outcome in test [13], in test [15], in test [16] and in [18] was inactive. Moreover, the half-maximal activity concentration (AC50) was 0.00818 µM (active) in [14] and 0.00864 µM (active) in test [17].

As to `COc1cc(C=O)ccc1O`, the outcome in test [1], in test [2], in test [3], in test [4], in test [5] and in test [6] was inactive. In addition, the compound was classed as inactive in test [7], in [8], in test [9], in test [10], in [11] and in test [12]. Further, the outcome in test [13], in [14], in [15], in test [17], in [18] and in [20] was inactive. Further, the AC50 in test [16] is 80.8 µM (active); in test [19], 31.1 µM (active).

With `CCCCCCCCCCCCCCCC`, the result in [1], in [2], in test [3], in [4], in test [5] and in [6] was inactive. In addition, the compound was classed as inactive in test [7], in [8], in test [9], in test [10], in [11] and in [12]. Also, the result in test [13], in [15], in test [16] and in test [17] was inactive.
